# Where “and” joins values, the source holds several entries; their conditions need not be identical. Identical values can stand only once. Records with an inconclusive call do not appear. A call without a number means that no potency is given here. A number with no mark means an inactive call. Calls of active or inactive are those of the source. Calls come from the whole dose curve; as a rule, active = well fitted inhibition curve with a large enough effect; inconclusive = small, poorly fitted or top-dose-only effect; inactive = flat fitted curve, though single readings scatter.
# Columns and labels:
# PAD = experiment: qHTS profiling for inhibitors of Plasmodium falciparum proliferation (AID 504749); conditions: P. falciparum in erythrocytes, SYBR Green DNA, 72 h; series mostly up to 28.7 µM
# Procedure, shortened: (§1)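 Each compound contacts P. falciparum-infected red blood cells for 72 h at 37 C; lysis buffer (Tris, EDTA, saponin, Triton X, SYBR Green I) is added and fluorescence measured next morning; values normalized to controls.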
# PC15 = experiment: as above; conditions: P. falciparum in erythrocytes, SYBR Green DNA, 72 h; series mostly up to 28.7 µM
# Procedure, shortened: as §1
# PC26 = experiment: as above; conditions: P. falciparum in erythrocytes, SYBR Green DNA, 72 h; series mostly up to 28.7 µM
# Procedure, shortened: as §1
# PC49 = experiment: as above; conditions: P. falciparum in erythrocytes, SYBR Green DNA, 72 h; series mostly up to 28.7 µM
# Procedure, shortened: as §1
# SC27B = experiment: as above; conditions: P. falciparum in erythrocytes, SYBR Green DNA, 72 h; series mostly up to 28.7 µM
# Procedure, shortened: as §1
# TAB109 = experiment: as above; conditions: P. falciparum in erythrocytes, SYBR Green DNA, 72 h; series mostly up to 28.7 µM
# Procedure, shortened: as §1
# TAB113 = experiment: as above; conditions: P. falciparum in erythrocytes, SYBR Green DNA, 72 h; series mostly up to 28.7 µM
# Procedure, shortened: as §1
# TAB165 = experiment: as above; conditions: P. falciparum in erythrocytes, SYBR Green DNA, 72 h; series mostly up to 28.7 µM
# Procedure, shortened: as §1
# W2 = experiment: as above; conditions: P. falciparum in erythrocytes, SYBR Green DNA, 72 h; series mostly up to 28.7 µM
# Procedure, shortened: as §1
# CRL-7250 = normal cell line; experiment: Cytotoxic Profiling of Annotated Libraries Using Quantitative High-Throughput Screening (AID 1296008); conditions: Five cell lines viability, CellTiter-Glo ATP luminescence, 48-72 h; max response: stronger effect = lower value
# Procedure, shortened: (§2)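 Cells exposed to compounds for 48 or 72 hr at 37 degrees Celsius. Viability read as ATP-coupled luminescence with CellTiter-Glo after 10 min at room temperature.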
# HEK293 = experiment: as above; conditions: Five cell lines viability, CellTiter-Glo ATP luminescence, 48-72 h; max response: stronger effect = lower value
# Procedure, shortened: as §2
# HaCat [1] = experiment: as above; conditions: Five cell lines viability, CellTiter-Glo ATP luminescence, 48-72 h; max response: stronger effect = lower value
# Procedure, shortened: as §2
# KB-3-1 = experiment: as above; conditions: Five cell lines viability, CellTiter-Glo ATP luminescence, 48-72 h; max response: stronger effect = lower value
# Procedure, shortened: as §2
# NIH3T3 = experiment: as above; conditions: Five cell lines viability, CellTiter-Glo ATP luminescence, 48-72 h; max response: stronger effect = lower value
# Procedure, shortened: as §2
# HACAT [2] = experiment: qHTS assay to identify novel small-molecules to repurpose for Merkel cell carcinoma treatment (AID 1296009); conditions: MCC and control cell lines, CellTiter-Glo viability, 72 h; at 44.8 µM (top of the series) unless noted
# Procedure, shortened: (§3)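 Dose-response viability screen; 72 hr exposure at 37 degree celsius; CellTiter-Glo added, 10 min room temperature, luminescence read; RLUs scaled between no-cell and DMSO wells.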
# MCC-13 = experiment: as above; conditions: MCC and control cell lines, CellTiter-Glo viability, 72 h; series mostly up to 46 µM
# Procedure, shortened: as §3
# MCC-26 = experiment: as above; conditions: MCC and control cell lines, CellTiter-Glo viability, 72 h; series mostly up to 46 µM
# Procedure, shortened: as §3
# MKL-1 = experiment: as above; conditions: MCC and control cell lines, CellTiter-Glo viability, 72 h; series mostly up to 46 µM
# Procedure, shortened: as §3
# MKL-2 = experiment: as above; conditions: MCC and control cell lines, CellTiter-Glo viability, 72 h; series mostly up to 46 µM
# Procedure, shortened: as §3
# HEK293T = experiment: as above; conditions: MCC and control cell lines, CellTiter-Glo viability, 72 h; at 44.8 µM (top of the series)
# Procedure, shortened: as §3
# Note: nearly all actives have a fitted effect of over 60% in size.
# Potency is the fitted concentration of half-maximal effect.
smiles,measurement,setting,value
CCN(CC)C(=O)c1ccc(O)c(OC)c1,outcome,PAD,inactive
same,outcome,PC15,inactive
same,Potency,PC26,inactive
same,outcome,PC49,inactive
same,Potency,SC27B,inactive
same,outcome,TAB109,inactive
same,Potency,TAB113,inactive
same,Potency,TAB165,inactive
same,Potency,W2,inactive
same,max response,CRL-7250,-9.2%
same,max response,HEK293,-4.79%
same,outcome,HaCat [1],inactive
same,max response,KB-3-1,2.39% and -3.02%
same,max response,NIH3T3,-4.21%
same,outcome,HACAT [2],inactive
same,Potency,MCC-13,inactive
same,Potency,MCC-26,inactive
same,Potency,MKL-1,inactive
same,Potency,MKL-2,inactive
Cc1cccc(C)c1OCC(C)N (configuration not stated),outcome,PAD,inactive
same,outcome,PC15,inactive
same,Potency,PC26,inactive
same,Potency,SC27B,inactive
same,outcome,TAB109,inactive
same,Potency,TAB113,inactive
same,Potency,W2,6010 nM (active)
same,outcome,CRL-7250,inactive
same,outcome,HEK293,inactive
same,outcome,HaCat [1],inactive
same,max response,KB-3-1,6.51%
same,outcome,NIH3T3,inactive
same,outcome,HACAT [2],inactive
same,outcome,HEK293T,inactive
same,Potency,MCC-13,inactive
same,Potency,MCC-26,inactive
same,Potency,MKL-1,inactive
same,Potency,MKL-2,inactive
NC(=O)NN=Cc1ccc([N+](=O)[O-])o1,outcome,CRL-7250,inactive
same,max response,HEK293,1.13%
same,outcome,HaCat [1],inactive
same,max response,KB-3-1,2.76%
same,outcome,NIH3T3,inactive
same,outcome,HACAT [2],inactive
same,Potency,MCC-13,inactive
same,Potency,MCC-26,inactive
same,Potency,MKL-1,inactive
same,Potency,MKL-2,inactive
CC(=Cc1ccccc1)C=C1SC(=S)N(CC(=O)O)C1=O,max response,CRL-7250,-0.535%
same,max response,HEK293,-4.91%
same,outcome,HaCat [1],inactive
same,max response,KB-3-1,-2.93%
same,outcome,NIH3T3,inactive
same,outcome,HACAT [2],inactive
same,Potency,MCC-13,inactive
same,Potency,MKL-1,inactive
same,Potency,MKL-2,inactive
CC1CCC(C(=O)N(c2cc(C#CC(C)(C)C)sc2C(=O)O)C2CCC(O)CC2)CC1 (configuration not stated),max response,CRL-7250,-4.19% and 3.8%
same,max response,HEK293,-1.31%
same,outcome,HaCat [1],inactive
same,max response,KB-3-1,-8.44% and -2.14%
same,max response,NIH3T3,-3.97%
same,outcome,NIH3T3,inactive
same,outcome,HACAT [2],inactive
same,Potency,MCC-13,inactive
same,Potency,MKL-1,inactive
same,Potency,MKL-2,inactive
COc1cc(NC(=O)c2ccc(-c3ccc(Cl)cc3)o2)cc(OC)c1,outcome,CRL-7250,inactive
same,max response,HEK293,2.11%
same,outcome,HaCat [1],inactive
same,max response,KB-3-1,5.65%
same,max response,NIH3T3,1.05%
same,outcome,HACAT [2],inactive
same,Potency,MCC-13,inactive
same,Potency,MCC-26,inactive
same,Potency,MKL-1,inactive
same,Potency,MKL-2,inactive
O=c1cc(CN2CCOCC2)occ1OCCCCCSc1ccnc2cc(C(F)(F)F)ccc12,Potency,CRL-7250,11.8 µM (active) and 9.2 µM (active)
same,Potency,HEK293,8.33 µM (active) and 4.11 µM (active)
same,max response,HaCat [1],-9.94%
same,max response,KB-3-1,-24.2%
same,max response,NIH3T3,0.796%
same,Potency,MCC-13,inactive
same,Potency,MCC-26,inactive
same,Potency,MKL-1,inactive
same,Potency,MKL-2,inactive
CC(C)C(C)C=CC(C)C1CCC2C3=CC=C4CC(O)CCC4(C)C3CCC21C (configuration not stated),max response,CRL-7250,-1.32%
same,max response,HEK293,4.56%
same,max response,HaCat [1],-0.819%
same,max response,KB-3-1,1.29%
same,max response,NIH3T3,-6.24%
same,Potency,MCC-13,inactive
same,Potency,MCC-26,inactive
same,Potency,MKL-1,inactive
same,Potency,MKL-2,inactive
O=c1cc(-c2cccc3c2Sc2ccccc2S3)oc(N2CCOCC2)c1,outcome,CRL-7250,inactive
same,outcome,HEK293,inactive
same,max response,HaCat [1],-21.6%
same,outcome,KB-3-1,inactive
same,outcome,NIH3T3,inactive
same,outcome,HEK293T,inactive
same,Potency,MCC-13,inactive
same,Potency,MCC-26,inactive
same,Potency,MKL-1,inactive
same,Potency,MKL-2,inactive
COC(=O)C1=CO[C@@H](O)[C@@H]2C(CO)=CC[C@@H]12,max response,CRL-7250,0.508%
same,max response,HEK293,4.92%
same,max response,HaCat [1],3.95%
same,max response,KB-3-1,-1.15%
same,outcome,NIH3T3,inactive
same,Potency,MCC-13,inactive
same,Potency,MCC-26,inactive
same,Potency,MKL-2,9350 nM (active)
O=C1C[C@@H](c2ccc(O)cc2)Oc2cc(O)cc(O)c21,max response,CRL-7250,-1.31%
same,max response,HEK293,-0.968%
same,max response,HaCat [1],2.46%
same,max response,KB-3-1,7.82%
same,max response,NIH3T3,1.63%
same,Potency,MCC-13,inactive
same,Potency,MCC-26,inactive
same,Potency,MKL-1,inactive
same,Potency,MKL-2,inactive
O=C(O)C(O)Cc1ccc(O)c(O)c1 (configuration not stated),max response,CRL-7250,-24.8%
same,outcome,HEK293,inactive
same,max response,HaCat [1],-1.88%
same,max response,KB-3-1,5.06%
same,max response,NIH3T3,-0.893%
same,outcome,HEK293T,inactive
same,Potency,MCC-13,inactive
same,Potency,MCC-26,inactive
same,Potency,MKL-1,inactive
same,Potency,MKL-2,inactive
COc1ccc(-c2cc(=O)c3c(O)cc(O)cc3o2)cc1O,outcome,CRL-7250,inactive
same,max response,HEK293,-3.68%
same,max response,HaCat [1],3.57%
same,max response,KB-3-1,-19.6%
same,max response,NIH3T3,-2.97%
same,Potency,MCC-13,inactive
same,Potency,MCC-26,inactive
same,Potency,MKL-1,inactive
same,Potency,MKL-2,inactive
O=c1cc(N2CCOCC2)oc2c(-c3cccc4c3sc3ccccc34)cccc12,max response,CRL-7250,-14.3%
same,Potency,HEK293,2.96 µM (active)
same,max response,HaCat [1],-6.51%
same,outcome,KB-3-1,inactive
same,Potency,NIH3T3,16600 nM (active)
same,Potency,MCC-13,inactive
same,Potency,MCC-26,inactive
same,Potency,MKL-1,inactive
same,Potency,MKL-2,inactive
CN(C)C1CCN(C(=O)c2ccc(NC(=O)Nc3nc(N4CCOCC4)nc(N4CCOCC4)n3)cc2)CC1,Potency,CRL-7250,0.6 nM (active)
same,Potency,HEK293,0.142 µM (active)
same,Potency,HaCat [1],252 nM (active)
same,Potency,KB-3-1,50.2 nM (active)
same,Potency,NIH3T3,93.5 nM (active)
same,Potency,MCC-26,833 nM (active)
same,Potency,MKL-1,132 nM (active)
same,Potency,MKL-2,296 nM (active)

# From PubChem BioAssay (NCATS)
